Measurements reported in ChEMBL document CHEMBL3988442, “University of Dundee, Small-Polar-MMV Screening Library” (2021).
Screen size: about 48,000 compounds; about 13,000 (27%) showed an effect of 50% or more. This is one part of the list.

System: Wolbachia pipientis
Experiment: Anti-Wolbachia Cell-Based Screen
Type: functional
Design: scale not given: in the data most compounds retested in dose-response had high values
Conditions: 5 µM

| SMILES | Percent Effect |
| --- | --- |
| c1ncn(CCNC2CCCN(Cc3noc(C4CC4)n3)C2)n1 (stereo not given) | 10.95% |
| CC(O)CC(C)(C)CNC(=O)NCc1cccc(-n2ccnc2)c1 (stereo not given) | 13.1% |
| COC(=O)c1cccn1C1CCN(Cc2nc3ccccc3o2)CC1 | 118.1% |
| COCCNC(=O)C1CN(Cc2nccs2)Cc2ccnn2C1.O=C(O)C(F)(F)F.O=C(O)C(F)(F)F (stereo not given) | -2.959% |
| Cc1cc(NC(=O)N(C)C2CCCN(c3ccccc3)C2=O)n(C)n1 (stereo not given) | 12.64% |
| CN(Cc1cc(C2CC2)[nH]n1)C(=O)c1cnn2ccn(C)c12 | 92.15% |
| CC(C)Oc1ccc(CSc2nnc(CN3CCCC3=O)o2)cc1 | -8.061% |
| O=C(NC1CC(F)(F)C1)[C@]12COC[C@H]1CN(Cc1ccccc1)C2.O=C(O)C(F)(F)F | -29.2% |
| CCOC(=O)N1CCN(CC(=O)Nc2ccc(F)cc2Cl)CC1 | -11.41% |
| CCc1c(C)nc2n(c1=O)CC(C(=O)Nc1nc3c(s1)CCCC3)CS2 (stereo not given) | 1.424% |
| COc1ccc(-n2ccc(C(=O)N3CCN(C)CC3C)n2)cc1 (stereo not given) | -4.695% |
| O=C(C1CCCC1)N1CC2(CCNC2)OCc2ccccc21 (stereo not given) | 106% |
| CC(C)N1CCCC(Cc2cncc(Br)c2)CC1 (stereo not given) | 135.8% |
| CC(NC(=O)NCCCc1n[nH]c(N)c1C#N)c1ccccc1 (stereo not given) | 11.96% |
| CNC(=O)[C@@H]1C[C@H]2CN(Cc3ccc(C)s3)C[C@H]2N1C(C)=O.O=C(O)C(F)(F)F.O=C(O)C(F)(F)F | 111.1% |
| COCC(NC(=O)NCc1cccc(C#N)c1)c1ccco1 (stereo not given) | -16.03% |
| CCn1nnc2c1C(COC)CN(C(=O)COc1ccccc1)C2 (stereo not given) | -1.685% |
| Cc1cccnc1CNC(=O)NC(C)Cc1c(C)nn(C)c1C (stereo not given) | -5.579% |
| Cc1nc(C(F)(F)F)nc(N2CCC3(CC2)CC(C(=O)O)N(C)C3)c1C (stereo not given) | -7.708% |
| CCc1ncncc1C(=O)NCCN1CCC(C)CC1 | 6.983% |
| Cc1ccc(C(=O)N2CCN(c3ccnc4ccsc34)CC2)o1 | 5.784% |
| CS(=O)(=O)N1Cc2nccn2CC(CNC(=O)c2cccnc2)C1.O=C(O)C(F)(F)F (stereo not given) | -1.051% |
| O=C(O)c1cc2c(c(S(=O)(=O)N(CCCO)c3ccccc3)c1)CCC2 | -6.874% |
| CCNC(=O)[C@@H]1C[C@@H](NC(=O)c2cccnc2O)CN1Cc1ccsc1 | 9.29% |
| COc1cccc(NC(=O)NCC(Cc2cnn(C)c2)C(N)=O)c1 (stereo not given) | 2.392% |
